Data on 21 compounds can be found in PubChem BioAssay AID2570 (National Center for Advancing Translational Sciences (NCATS), 2010).

Several values for one entry are separate records, joined by “and”; a condition that tells them apart may be missing. Equal values may be shown once. Results filed as inconclusive are left out. Values without a mark were called inactive. Calls come from the whole dose curve; as a rule, active = well fitted curve in the direction sought with a large enough effect; inconclusive = small, poorly fitted or top-dose-only effect, or another doubt; inactive = no such curve, though single readings can be large or run the other way.

Chain of Vasopressin V1b receptor (Homo sapiens) (P47901 whole entry, looked up): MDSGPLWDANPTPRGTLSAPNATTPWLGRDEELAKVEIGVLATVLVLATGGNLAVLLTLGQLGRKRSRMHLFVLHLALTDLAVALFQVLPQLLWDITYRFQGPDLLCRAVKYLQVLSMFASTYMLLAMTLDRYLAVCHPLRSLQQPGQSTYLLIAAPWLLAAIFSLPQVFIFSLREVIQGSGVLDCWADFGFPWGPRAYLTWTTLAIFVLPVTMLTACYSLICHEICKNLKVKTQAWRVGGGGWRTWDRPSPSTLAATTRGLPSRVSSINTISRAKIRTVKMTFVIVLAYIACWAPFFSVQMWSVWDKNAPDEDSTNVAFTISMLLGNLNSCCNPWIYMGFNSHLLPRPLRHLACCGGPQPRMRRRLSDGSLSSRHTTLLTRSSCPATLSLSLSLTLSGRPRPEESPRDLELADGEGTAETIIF

This experiment has as its target Vasopressin V1b receptor (Homo sapiens) (UniProt P47901). The experiment in a line: Counterscreen Concentration-Response Assay for Antagonists of the Neuropeptide S Receptor: Vasopressin Receptor Calcium Signal Transduction. As to conditions: CHO-AVPR1B, vasopressin-stimulated calcium fluorescence, FDSS. The gist of the method: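 CHO cells stably expressing human AVPR1B, calcium-dye loaded, were given compound, then stimulated with 60 nM vasopressin in HBSS/0.1% BSA. Peak kinetic fluorescence was normalized to DMSO and no-signal controls; AC50 from Hill fits.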
(A counterscreen serves to expose hits that act by an unwanted route or on another target.)
In the case of `CCC(C)(CCN1CCOCC1)N(Cc1cc2ccccc2n(C)c1=O)C(=O)C1CCCCC1` (stereo unspecified), the max response was -9.76%.
To `COc1cccc(C2c3c(ncn(-c4ccccc4SC)c3=N)Oc3ccc4ccccc4c32)c1` (stereo unspecified) belongs 14.8%; to `COc1ccc(C2c3ccc4ccccc4c3Oc3ncn(CCN4CCOCC4)c(=N)c32)cc1OC` (stereo unspecified), -8.9%; to `Cc1c(P(=S)(c2ccccc2)c2ccccc2)c2ccccc2n1C/C=C/c1ccccc1`, 0.93%.
With `COc1cccc(C2c3c(ncn(-c4ccc(C(C)(C)C)cc4)c3=N)Oc3ccc4ccccc4c32)c1` (stereo unspecified), the max response is 17.5%.
Consider `N=c1c2c(ccn1Cc1ccccc1)Oc1ccc3ccccc3c1C2c1ccccc1` (stereo unspecified), for which the max response is 18.5%.
Next, `COc1ccc(C2c3c(nc(C)[nH]c3=O)Oc3ccc4ccccc4c32)cc1OC` (stereo unspecified): -25.8%; `COc1ccc(C2C3=C(N=CN(CCN4CCOCC4)C3N)Oc3ccccc32)cc1OC` (stereo unspecified): 19.6%; `N=c1c2c(ccn1-c1ccccc1)Oc1ccc3ccccc3c1C2c1ccccc1` (stereo unspecified): -28.3%.
As for `Cc1c(P(=S)(c2ccccc2)c2ccccc2)c2ccccc2n1C(=O)Cc1ccccc1`, the max response is 5.72%.
Regarding `O=C(CCc1ccccc1)Nc1ncnc2c1C(c1ccccc1)c1c(ccc3ccccc13)O2` (stereo unspecified), the max response was -23%.
On to `COc1ccc(C2c3ccccc3Oc3ncn(CCN4CCOCC4)c(=N)c32)cc1OC` (stereo unspecified), for which the max response was 20.8%.
To `O=C1OC(c2ccccc2)(c2ccccc2)N2CCN(C(=O)NCc3ccc(F)cc3)CC12` (stereo unspecified) belongs 22.2% and 17.7%; to `CCOC(=O)CC(=O)Nc1ncnc2c1C(c1ccccc1)c1c(ccc3ccccc13)O2` (stereo unspecified), -17.5%.
Consider `CCOc1ccc(C2c3c(ncn(-c4ccccc4)c3=N)Oc3ccc4ccccc4c32)cc1OCC` (stereo unspecified), for which the max response was -23.4%.
Regarding `Nc1ncnc2c1C(c1ccccc1)c1c(ccc3ccccc13)O2` (stereo unspecified), the max response is 4.27%.
Take `COc1cccc(C2c3c(ncn(-c4ccccc4C#N)c3=N)Oc3ccc4ccccc4c32)c1` (stereo unspecified): the max response was 2.63%.
With `COc1cccc(C2C(C#N)=C(NC(=O)NCc3ccccc3)Oc3ccc4ccccc4c32)c1` (stereo unspecified), the max response was -21.8%.
To `COc1ccc(C2c3c(nc(Cc4ccccc4)[nH]c3=O)Oc3ccc4ccccc4c32)cc1OC` (stereo unspecified) belongs 14.7%.
Regarding `COc1cccc(C2c3c(ncn(-c4ccncc4)c3=N)Oc3ccc4ccccc4c32)c1` (stereo unspecified), the max response was 23.2%.
With `COc1cccc(C2c3c(ncn(-c4ccc(C)cc4)c3=N)Oc3ccc4ccccc4c32)c1` (stereo unspecified), the max response is -0.274%.
